Assay outcomes as filed in PubChem.
D3 ag: agonists of human D3 dopamine receptor. 410,000 tested, 0.58% active. D3R DiscoveRx beta-arrestin cells, luminescence, 90 min. max activation, %; in the data active = max activation above about 30%
Target sequence (P35462 whole entry, looked up): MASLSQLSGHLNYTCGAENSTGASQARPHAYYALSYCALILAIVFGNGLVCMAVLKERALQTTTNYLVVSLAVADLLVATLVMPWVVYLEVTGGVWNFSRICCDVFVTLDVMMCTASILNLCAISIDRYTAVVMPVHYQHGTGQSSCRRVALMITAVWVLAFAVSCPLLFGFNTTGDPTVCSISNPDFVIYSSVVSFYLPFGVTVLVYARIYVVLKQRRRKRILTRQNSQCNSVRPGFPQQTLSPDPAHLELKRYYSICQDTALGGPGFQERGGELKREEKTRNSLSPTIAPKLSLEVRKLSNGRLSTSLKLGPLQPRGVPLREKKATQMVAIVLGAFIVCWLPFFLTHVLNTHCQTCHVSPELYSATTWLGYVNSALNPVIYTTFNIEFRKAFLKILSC
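Agonist mode: compounds and dopamine controls were applied to plated cells for 90 min at 37 degrees C after an overnight attachment at 1500 cells/well. Luminescent read-out followed 30 - 60 minutes at room temperature with DiscoveRx detection reagent.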
D1 PAM: human D1 dopamine receptor positive modulation. 360,000 tested, 0.036% active. potentiation, % at 10 µM. AID 504651. HEK293 TREx D1 cells, calcium flux, dopamine EC20 potentiation; in the data active = potentiation above about 30%
D3 antag: blocks the human D3 dopamine receptor; D3R cells, DiscoveRx beta-arrestin luminescence, antagonist mode; active compounds read low; max response, negative = inhibition, %; 360,000 tested, 2.5% active; AID 652054; in the data active = max response below about -50%; inconclusive = no clear call, values can overlap the other calls
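Cells plated overnight at 1500 cells/well, then exposed to library compounds with dopamine controls for 90 minutes at 37 degrees C. DiscoveRx reagent added for 30–60 minutes at room temperature; luminescence read, quantitative HTS format.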
D1 antagonist: antagonists of human D1 dopamine receptor | 360,000 tested, 3.2% active | HEK293 TREx D1 cells, calcium flux, dopamine EC80; active compounds read low | activity change, negative = inhibition, % at 10 µM | P21728; in the data active = activity change below about -30%
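Cells carrying a force-coupled, tetracycline-inducible human D1 receptor report calcium flux. Each well gets a 10 s baseline, compound with 180 s monitoring, then an EC80 dopamine stimulus with a second 180 s kinetic read.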
D1 ag: activates the human D1 dopamine receptor; P21728; HEK293 T-REx D1 cells, calcium flux, agonist mode; activation, % at 2 µM; 360,000 tested, 1% active; in the data active = activation above about 30%
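Agonism was scored from calcium flux recorded over 180 s (1 read/s) after pintool compound addition, following a 10-cycle baseline. Cells were inducible force-coupled HEK293 TREx D1, plated overnight at 30 C and loaded with no-wash calcium dye.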
A number is an active result. In the library only some 6% were active in any assay of this set; here they are far more common.

COc1ccc(NCC(=O)N2CCCC2)cc1Cl was read as D3 ag inactive, D1 PAM inactive, D3 antag inactive, D1 antagonist -30 and D1 ag inactive.
For Cc1cccc(C)c1Nc1c(-c2ccccn2)nc2c(C)cccn12 the results were D3 ag inactive, D1 PAM inactive, D1 antagonist -48.4 and D1 ag inactive.
CCOC(=O)c1c(NC(C)=O)c2c3c(sc2n1Cc1ccc(Cl)cc1)CCCC3 was read as D3 ag inactive, D1 PAM inactive, D1 antagonist inactive and D1 ag inactive.
For CCCN(CCC)CC(O)CN(c1cc([N+](=O)[O-])ccc1OC)S(=O)(=O)c1ccccc1 (centres undefined) the results were D3 ag inactive, D1 PAM inactive, D3 antag -65.3, D1 antagonist inactive and D1 ag inactive.
`CCOC(=O)CNc1ncnc2c1nnn2C` gave D3 ag inactive, D1 PAM inactive and D1 ag inactive.
Screening OCCNCCCOc1ccc(Cl)cc1Br returned D3 ag inactive, D1 PAM inactive, D3 antag -64, D1 antagonist inactive and D1 ag inactive.
Cc1ccc2c(c1)c(=O)c(S(=O)(=O)c1ccc(C)c(C)c1)cn2CC(=O)Nc1ccccc1 was read as D3 ag 38, D1 PAM inactive, D1 antagonist -47 and D1 ag inactive.
Screening Cc1ccc(-n2cc(C(=O)OCc3ccc(Cl)cc3)c3ccccc3c2=O)cc1 returned D3 ag inactive, D1 PAM inactive, D1 antagonist inactive and D1 ag inactive.
Screening CCc1ccccc1NC(=O)c1cc(S(=O)(=O)N2CCCc3ccccc32)ccc1F returned D3 ag inactive, D1 PAM inactive, D1 antagonist inactive and D1 ag inactive.
For CCOc1ccc2[nH]c(C)cc(=O)c2c1 the results were D3 ag inactive, D1 PAM inactive, D3 antag inactive, D1 antagonist inactive and D1 ag inactive.
For CCCCCc1cc(=O)oc2c(C(CCN(CC)CC)c3ccc(OC)cc3)c(OC)cc(OC)c12 (centres undefined) the results were D3 ag inactive, D1 PAM inactive, D3 antag inactive, D1 antagonist -39 and D1 ag 40.
`CC(C)(C)OC(=O)NCc1nnc(-c2nc3ccccc3[nH]2)o1` gave D1 PAM inactive, D1 antagonist inactive and D1 ag inactive.
Screening Cc1ccc2nc(Nc3ccc4[nH]c(=O)[nH]c4c3)c(-n3nc(C)cc3C)nc2c1 returned D3 ag 69, D1 PAM inactive, D3 antag inactive, D1 antagonist inactive and D1 ag inactive.
CCOc1ccc(C(=O)NCCc2csc(-c3ccc(C(F)(F)F)cc3)n2)cc1OCC was read as D3 ag inactive, D1 PAM inactive, D1 antagonist inactive and D1 ag inactive.
CC[C@@H](C(=O)[C@@H](C)[C@@H](O)[C@H](C)CCc1ccc(C)c(O)c1C(=O)O)[C@H]1O[C@](CC)([C@H]2CC[C@](O)(CC)[C@H](C)O2)C[C@@H]1C was read as D3 ag 208, D1 PAM inactive, D3 antag inactive, D1 antagonist -64 and D1 ag 207.
Screening COc1ccccc1NC(=O)NCCN1CCCCC1 returned D3 ag inactive, D1 PAM inactive, D3 antag inactive, D1 antagonist inactive and D1 ag inactive.
`COc1ccccc1CNC(=O)COc1ccccc1OC` gave D3 ag inactive, D1 PAM inactive, D3 antag inactive, D1 antagonist inactive and D1 ag inactive.
`Cc1cc(C)cc(CSc2ccc(S(=O)(=O)N3CCCC3)cn2)c1` gave D3 ag inactive, D1 PAM inactive, D3 antag inactive, D1 antagonist inactive and D1 ag inactive.
`COc1ccc2[nH]c3c4c(ccc3c2c1)C(=O)C=CC4=O` gave D3 ag inactive, D1 PAM inactive, D3 antag -104.8, D1 antagonist inactive and D1 ag inactive.
`OCC1(Cc2ccc(Cl)cc2)CCN(Cc2ccccc2F)CC1` gave D3 ag inactive, D1 PAM inactive, D3 antag inconclusive, D1 antagonist inactive and D1 ag inactive.
Screening O=c1[nH]c2cccnc2n1Cc1ccco1 returned D3 ag inactive, D1 PAM inactive, D3 antag inactive, D1 antagonist -43.2 and D1 ag inactive.
COc1cc(NC(=O)[C@@H]2CCCN(S(=O)(=O)c3cccc4cccnc34)C2)cc(OC)c1OC was read as D3 ag 43.1, D1 PAM inactive, D3 antag inactive, D1 antagonist inactive and D1 ag inactive.
Screening COc1ccc(-c2nncnn2)cc1 returned D3 ag inactive, D1 PAM inactive, D3 antag -52, D1 antagonist inactive and D1 ag inactive.
For COc1ccc(C)cc1NS(=O)(=O)c1ccc2c(c1)[C@H]1C=CC[C@H]1[C@@H](c1cccc(Cl)c1)N2 the results were D3 ag inactive, D1 PAM inactive, D1 antagonist inactive and D1 ag inactive.
`CC(=O)N1c2ccccc2CC1C(=O)N1CCN(c2cccc(Cl)c2)CC1` (centres undefined) gave D3 ag inactive, D1 PAM inactive, D1 antagonist inactive and D1 ag inactive.
CCOc1ccc(C(=O)c2cn(CC(=O)Nc3ccc(C)c(C)c3)c3ccc(OCC)cc3c2=O)cc1 was read as D3 ag inactive, D1 PAM inactive, D1 antagonist inactive and D1 ag inactive.
For COCC1CCN(Cc2cn(C)nc2-c2cccc(Cl)c2)C1 (centres undefined) the results were D3 ag inactive, D1 PAM inactive, D3 antag inactive, D1 antagonist -42 and D1 ag inactive.
`Cc1ccc(Cn2c(=N)n(CC(O)COc3ccccc3)c3ccccc32)cc1` (centres undefined) gave D3 ag inactive, D1 PAM inactive, D3 antag inactive, D1 antagonist inactive and D1 ag 41.9.
COc1cccc(OCc2cc(C(=O)N3CCN(c4ccccc4OC)CC3)no2)c1 was read as D3 ag inactive, D1 PAM inactive, D3 antag -63, D1 antagonist inactive and D1 ag inactive.
For COc1c(C)cc(S(=O)(=O)NCc2ccco2)c(C)c1C the results were D3 ag 31, D1 PAM inactive, D3 antag inactive, D1 antagonist inactive and D1 ag inactive.
For O=C(Nc1ccc(OCc2cc(=O)n3c4c(sc3n2)CCCC4)cc1)c1cccc(F)c1 the results were D3 ag inactive, D1 PAM inactive, D1 antagonist inactive and D1 ag inactive.
For O=C1/C(=N\S(=O)(=O)c2cccs2)C([n+]2ccccc2)=C([O-])c2ccccc21 the results were D3 ag inactive, D1 PAM inactive, D3 antag inactive, D1 antagonist inactive and D1 ag inactive.
`Cc1ccccc1CN1C(=O)c2ccccc2S(=O)c2ccc(C(=O)NCc3ccccc3)cc21` (centres undefined) gave D3 ag inactive, D1 PAM inactive, D1 antagonist inactive and D1 ag inactive.
